Screens from PubChem.
Autofluor counter = counter-screen for toxin protease inhibitors: compound fluorescence; compound autofluorescence counterscreen, microsphere flow cytometry; stronger effect = higher value; fluorescence intensity (test concentration not listed); 360,000 compounds, 3.1% hits; AID 624483; in the data active = fluorescence intensity above about 16000; inconclusive = no clear call, values can overlap the other calls
BoNT-F LC inh = blocks Botulinum neurotoxin F light chain protease; inhibition, % at 10 µM; 360,000 compounds, 0.22% hits; Multiplex microsphere protease cleavage assay, flow cytometry; in the data active = inhibition above about 35%, passing the limit was not always enough; inconclusive = no clear call, values can overlap the other calls; also: plate controls were buffer without enzyme for full effect and enzyme alone for no effect
BoNT A protease = BoNT A light chain protease inhibition | AID 588499 | inhibition, % at 10 µM | 360,000 compounds, 0.17% hits | multiplex microsphere protease substrate cleavage, flow cytometry; also: plate controls were buffer without enzyme for full effect and enzyme alone for no effect
Anthrax LF prot = inhibitors of Bacillus anthracis lethal factor protease; inhibition, % at 10 µM; multiplex microsphere protease cleavage assay, LF; 360,000 compounds, 0.12% hits; P15917; also: plate controls were buffer without enzyme for full effect and enzyme alone for no effect
Target sequence (P15917 whole entry, looked up): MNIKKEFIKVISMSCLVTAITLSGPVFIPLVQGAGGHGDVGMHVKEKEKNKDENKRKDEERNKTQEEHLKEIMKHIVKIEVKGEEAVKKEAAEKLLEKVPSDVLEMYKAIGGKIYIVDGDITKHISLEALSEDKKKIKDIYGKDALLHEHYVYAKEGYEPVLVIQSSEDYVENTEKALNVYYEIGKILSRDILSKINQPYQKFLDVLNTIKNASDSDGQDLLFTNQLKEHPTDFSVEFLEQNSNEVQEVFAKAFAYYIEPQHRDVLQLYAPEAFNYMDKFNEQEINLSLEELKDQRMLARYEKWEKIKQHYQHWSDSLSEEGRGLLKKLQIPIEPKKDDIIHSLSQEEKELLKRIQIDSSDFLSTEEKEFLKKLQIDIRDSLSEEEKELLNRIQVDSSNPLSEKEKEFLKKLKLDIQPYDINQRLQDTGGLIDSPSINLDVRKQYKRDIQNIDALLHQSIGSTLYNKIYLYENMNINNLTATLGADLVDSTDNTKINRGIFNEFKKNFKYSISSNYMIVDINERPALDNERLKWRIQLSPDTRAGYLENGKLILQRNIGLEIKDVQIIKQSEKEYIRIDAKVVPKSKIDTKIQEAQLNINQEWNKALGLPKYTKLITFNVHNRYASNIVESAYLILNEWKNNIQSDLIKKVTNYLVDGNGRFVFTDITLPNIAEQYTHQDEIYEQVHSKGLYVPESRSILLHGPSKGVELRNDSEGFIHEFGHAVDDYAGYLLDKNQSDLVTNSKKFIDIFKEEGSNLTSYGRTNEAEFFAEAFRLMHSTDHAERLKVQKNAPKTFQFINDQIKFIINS
Starred values were filed as active, the others as inactive; ? = inconclusive. Hits are enriched below; roughly 3.5% of the tested compounds scored in any of these assays. Rule as the data show it, unless noted: active = inhibition above about 30%; inconclusive = no clear call, values can overlap the other calls; inactive = below that.

SMILES	Autofluor counter	BoNT-F LC inh	BoNT A protease	Anthrax LF prot
Cc1cc(C)c(NC(=O)CSc2nnc(Cc3cccn3C)n2-c2ccc(F)cc2)c(C)c1	25100*	-7	-3	-2
O=C(Cc1ccccc1)Nc1cccc(-c2nc3ncccc3o2)c1	4846	-9	-1	0
O=C(Nc1ccccc1-c1ccccc1NC(=O)c1ccco1)c1ccco1	3324	1	0	0
CCCCn1c(CN2CCN(c3cccc(Cl)c3)CC2)nc2c1c(=O)n(C)c(=O)n2C	19625*	7	6	-12
Cc1ccc(C(=O)NN2C(=O)/C(=C/c3cn(C)c4ccccc34)SC2=S)cc1	2904	23	43*	26
CCCCNC(=O)C(NC(=O)c1cccc(C(F)(F)F)c1)C(=O)c1ccccc1 (stereo not drawn)	6213	-8	0	-4
CC(C)(C)S(=O)(=O)c1cnc2c(-c3ccc(Cl)cc3)cnn2c1N	5860	-7	0	1
COc1cccc(-c2ccc3nnc(SCC(=O)Nc4ccc(NC(C)=O)cc4)n3n2)c1	5182	5	3	5
C=CCn1c(SCC(=O)Nc2cccc3ccccc23)nnc1-c1cnccn1	16132*	5	2	-3
CC1(C)CC(=O)C2=C(C1)NCN(Cc1ccccc1)C2	16534*	-1	0	-13
O=C1c2[nH]nc(-c3ccccc3O)c2C(c2cccc(Cl)c2)N1CC1CCCO1 (stereo not drawn)	22113*	3	2	1
COCCn1c(SCC(=O)Nc2ccc(S(=O)(=O)N3CCOCC3)cc2)nc2ccccc21	23038*	-4	?	-6
CCOC(=O)Cc1csc(NC(=O)COc2ccccc2)n1	22960*	-3	-2	-2
CCOC(=O)Cc1csc(NC(=O)c2ccco2)n1	20219*	0	1	-6
Cn1c(SCc2ccc(Cl)cc2Cl)nc(C(F)(F)F)cc1=O	10747	-1	1	-4
Cc1cc(C)cc(NC(=O)CSc2nnc(-c3ccccc3Br)o2)c1	21943*	1	1	-2
c1csc(-c2cnc3n2CCCC3)c1	4734	-27	-1	-4
Cc1noc(C)c1S(=O)(=O)N(C)C[C@@H]1OCc2cnnn2CCCC(=O)N([C@@H](C)CO)C[C@H]1C	3720	2	0	0
Cc1csc(NC(=O)CSc2nnc(C)s2)n1	2632	-7	0	-4
CC1Cc2ccccc2N1C(=O)CN1C(=O)COc2ccccc21 (stereo not drawn)	3595	-9	0	3
CC12CCC(C(=O)N3CCCCC3)([C@H](Br)C1=O)C2(C)C (stereo partly drawn)	4483	?	?	13
Cc1ccc(Cl)cc1N(Cc1ccc(C(=O)NCc2cccnc2)cc1)S(=O)(=O)c1ccccc1	22366*	2	?	0
Cc1ccc(NC(=O)CNC(=O)c2ccco2)c(Cl)c1	3663	-4	-3	-5
COc1ccc(NC(=O)C2OC3OC(C)(C)OC3C3OC(C)(C)OC23)cc1 (stereo not drawn)	23845*	-1	-1	0
O=C(c1ccc(-c2ccccc2)cc1)N1CCN(c2ccccn2)CC1	4993	-6	-1	-3
SMILES	Autofluor counter	BoNT-F LC inh	BoNT A protease	Anthrax LF prot
NC(=O)Cn1cc(/C=N\NS(=O)(=O)c2ccc(Cl)cc2)c2ccccc21	4503	-9	-1	-1
COc1cccc(CNCC(O)(c2ccc(Cl)cc2)c2ccc(Cl)cc2)c1	23322*	-12	0	-3
Cc1oc(-c2ccccc2F)nc1CN1CCC(C(=O)NC2CCCCCCC2)CC1	16243*	2	1	-1
CCc1ccc(CCC(=O)Nc2nccs2)o1	21884*	4	1	2
O=C(Nn1c(COc2ccccc2)nc2ccccc2c1=O)C(Cl)(Cl)Cl	3098	-17	-4	-13
O=C(NCCc1c[nH]c2ccccc12)c1[nH]c(C(F)(F)F)nc1-c1ccccc1	5895	-8	-1	0
Nc1nncn1C(=O)CCc1ccccc1	22172*	-4	?	-1
O=C(OCc1ccccc1)C1CCCN1C(=O)c1cccs1 (stereo not drawn)	3512	0	0	-1
COc1ccc(Nc2nc(N)nc(CSc3nncn3C)n2)cc1	16635*	2	-1	-4
O=C(OCc1ccccc1)c1cccc(-c2nnc(-c3ccccc3)o2)c1	23216*	-3	?	-1
CN(C)[C@H]1N(C(=O)c2ccc(Br)cc2)N=C2c3ccccc3S(=O)(=O)N21	19842*	0	?	-1
COc1cc(CC(=O)OCc2ccccc2F)cc(OC)c1OC	3711	-6	1	-6
